BLM inh – blocks DNA unwinding by human BLM helicase. P54132. Potency, µM (highest dose often 56.1 µM), without a hit: top-dose activity change, negative = inhibition, hits mostly inhibitors. AID 2528. recombinant BLM DNA unwinding, fluorescence dequenching. actives 0.2% (n = 350,000);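 also: potency is read from the fitted curve at half-maximal effect; plate controls were vehicle for no effect and no enzyme for full effect; nearly all actives have a fitted effect of over 35% in size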
FEN1 inhibitor – inhibitors of human flap endonuclease 1; P39748; Recombinant FEN1 flap cleavage, fluorescence, 15 min; Potency, µM (highest dose often 114 µM), inactives show at the top dose activity change, negative = inhibition, actives largely listed as inhibitors; actives 0.35% (n = 390,000); also: potency is read from the fitted curve at half-maximal effect; nearly all actives have a fitted effect of over 65% in size
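Quantitative HTS format: each compound was titrated, incubated with 10 nM nuclease for 15 min at room temperature, then challenged with flap substrate at 50 nM final. Signal change over 15 min gave concentration–effect curves.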
PI5P4K alpha inh – blocks human PI5P4K alpha kinase activity | P48426 | PI5P4Kalpha enzyme, ADP-Glo luminescence, 60 min; active compounds read low | max response, % | actives 1.2% (n = 330,000); active = max response of -50% or lower; inconclusive = between -30% and -50%; inactive = -30% or higher; also: value at the top dose of about 77 µM
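ADP-Glo luminescence end-point read after a 60 min room-temperature kinase reaction of PI5P4Kalpha plus substrate, initiated with ATP at 5 microM final. Buffer: 0.038 M HEPES pH 7.4, EGTA, 0.1% CHAPS, 5% DMSO.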
WRN helicase inh – WRN helicase (human) inhibition | WRN helicase unwinding, fluorescent forked duplex, kinetic | Q14191 | AID 651768 | actives 0.46% (n = 360,000) | Potency, µM (doses to about 114 µM), without a hit: at the highest dose activity change, negative = inhibition, usual class: inhibitors; also: potency is read from the fitted curve at half-maximal effect; nearly all actives have a fitted effect of over 55% in size
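Enzyme (20 nM final) and test compound sit together 15 min at room temperature before substrate addition. Substrate is a single-forked duplex oligonucleotide (100 nM) labelled with fluorophore and quencher, with 2 mM ATP; helicase unwinding raises red fluorescence, read kinetically.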
RECQ1 inh – RECQ1 (human) helicase inhibition. P46063. RECQ1 DNA unwinding, red fluorescence kinetic read. Potency, µM (series often up to 57.3 µM), without a hit: top-dose activity, negative = inhibition, usual class: inhibitors. actives 0.54% (n = 240,000);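 also: potency is read from the fitted curve at half-maximal effect; plate controls were vehicle for no effect and no enzyme for full effect; nearly all actives have a fitted effect of over 30% in size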
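50 nM RECQ1T1 preincubated 15 min with compound in Tris pH 8.0 buffer with MgCl2, DTT, Tween-20 and 2.5 ug/ml poly(dI-dC); started with 200 nM TAMRA/BHQ-2 forked duplex and 2 mM ATP. Unwinding read as fluorescence (525/598 nm), two reads 2 h apart.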
APE1 inh-1 – APE1 (human) endonuclease inhibition; P27695; recombinant APE1, TAMRA/BHQ-2 abasic DNA cleavage fluorescence; Potency, µM (highest dose often 65.8 µM), inactives show top-dose activity change, negative = inhibition, usual class: inhibitors; actives 0.35% (n = 350,000);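 also: potency is read from the fitted curve at half-maximal effect; plate controls were vehicle for no effect and reference inhibitor for full effect; nearly all actives have a fitted effect of over 55% in size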
Target sequence (P27695 whole entry, looked up): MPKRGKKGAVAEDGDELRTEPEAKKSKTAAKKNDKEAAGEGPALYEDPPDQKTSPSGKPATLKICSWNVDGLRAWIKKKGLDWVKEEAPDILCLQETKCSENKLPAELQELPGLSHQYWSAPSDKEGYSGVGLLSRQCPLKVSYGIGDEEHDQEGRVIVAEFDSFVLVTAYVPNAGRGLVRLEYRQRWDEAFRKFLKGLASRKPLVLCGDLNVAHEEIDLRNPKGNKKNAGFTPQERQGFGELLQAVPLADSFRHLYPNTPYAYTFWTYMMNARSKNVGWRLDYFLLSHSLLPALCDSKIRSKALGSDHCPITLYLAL
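Kinetic fluorescence read (525 ex/598 em nm, three reads 60 s apart) of AP-site incision; signal = third minus first read. Enzyme 0.75 nM, dual-labelled THF duplex 50 nM, compound preincubation 15 min RT.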
DNA dye displace – displaces fluorescent dye from DNA, flagging APE1 artifacts; DNA fluorescent dye displacement counterscreen, fluorescence; actives 7% (n = 480); Potency, µM (highest dose often 28.5 µM), for inactives: top-dose activity change, negative = inhibition, most hits filed as inhibitors; shares compounds with APE1 inh-1;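 also: loss of thiazole orange fluorescence as the dye is displaced from duplex DNA; potency is read from the fitted curve at half-maximal effect; 0% = ThO with dsDNA and no compound and -100% = ThO without dsDNA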
EndoIV counter – Endo IV (E. coli) inhibition counter-screen. Potency, µM (doses to about 27.1 µM), for the others: top-dose activity change, negative = inhibition, most hits filed as inhibitors. AID 2565. E. coli Endo IV, fluorogenic AP-site DNA cleavage. actives 4% (n = 560). shares compounds with APE1 inh-1;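 also: potency is read from the fitted curve at half-maximal effect; plate controls were uninhibited enzyme wells for no effect and no enzyme buffer wells for full effect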
APE1 inh-2 – APE1 (human) endonuclease inhibition, confirmation. shares compounds with APE1 inh-1. Potency, µM (series often up to 57.1 µM), inactives show top-dose activity change, negative = inhibition, actives largely listed as inhibitors. purified APE1, fluorogenic abasic-site DNA cleavage. actives 44% (n = 750); also: potency is read from the fitted curve at half-maximal effect; nearly all actives have a fitted effect of over 30% in size
APE1 FP inh – APE1 (human) DNA binding inhibition, fluorescence polarization | shares compounds with APE1 inh-1 | APE1 binding to TAMRA-labelled double-stranded DNA, fluorescence polarization displacement | Potency, µM (top dose mostly 28.5 µM), without a hit: at the highest dose activity, negative = inhibition, actives largely listed as inhibitors | actives 7% (n = 480); also: potency is read from the fitted curve at half-maximal effect
* = called active by the depositor; i = inactive; ? = inconclusive; . = not tested or not shown; [ ] = remark or other dose. Rows were chosen to be rich in hits. Some 1.5% of all compounds tested hit in one or more screens of this group. Unless noted, calls follow the shape of the dose curve; as a rule, active = well fitted curve in the direction sought with a large enough effect; inconclusive = small, poorly fitted or top-dose-only effect, or another doubt; inactive = no such curve, though single readings can be large; an effect the other way counts as inactive or inconclusive. Unless noted, % is scaled to controls: 0 for no effect and ±100 for the full control effect.

SMILES	BLM inh	FEN1 inhibitor	PI5P4K alpha inh	WRN helicase inh	RECQ1 inh	APE1 inh-1	DNA dye displace	EndoIV counter	APE1 inh-2	APE1 FP inh
COc1cc2cccc(OC)c(=O)c2c(O)c1OC	1%	13%	1	-7%	i	-2%	.	.	.	.
O=C1C=CC(=O)N1c1ccc(-c2nc3ccccc3o2)cc1	.	.	-60*	-10%	.	.	.	.	.	.
COCCN1C(=O)N[C@@H](c2ccc(Br)cc2)C(C(=O)OC)=C1C	-2%	.	.	.	6%	?	.	.	.	.
CCNc1ccc(Br)cc(C(=O)/C=C/c2c(Cl)cccc2Cl)c1=O	?	?	-18	?	1%	?	.	.	.	.
CC1=CCC2C(=O)N(c3nc4ccccc4n3C)C(=O)C2C1 (configuration not stated)	3%	2%	.	-14%	-12%	?	.	.	40µM*	.
CCOc1ccc(CCNC(=O)CCN2N=C(c3ccc(OC)cc3)CCC2=O)cc1OCC	3%	12%	.	.	.	.	.	.	.	.
Cc1ccc(NC(=O)c2ccc(NCCc3ccccc3)c([N+](=O)[O-])c2)cc1F	-4%	-2%	1	-20%[57.1 µM]	-6%	9%	.	.	.	.
CC(=O)Cn1cnc2c(sc3nc(C)cc(C)c32)c1=O	4%	13%	-8	-9%	-3%	-1%	.	.	.	.
COc1ccccc1C1CN(c2ccccc2)N=C1c1cccs1 (configuration not stated)	-7%	-16%	.	-11%[57.1 µM]	-9%	1%	.	.	?	.
O=C(CSc1nc2ccc(Cl)cc2[nH]1)c1ccc2c(c1)OCO2	2%	-5%	.	3%	-17%	0%	.	.	.	.
COc1cc(/C=C2\SC(N)=NC2=O)cc(Cl)c1O	-3%	-1%	-76*	-21%	.	23%	.	.	.	.
CN(CCCc1cnc[nH]1)C(=S)NCCCN(Cc1ccc(Cl)cc1)c1ccc(Br)cn1	.	2%	.	.	.	.	.	.	.	.
O=c1c(O)c(-c2ccc(O)cc2)oc2cc(O)cc(O)c12	-7%	?	-73*	-16%	-23%	?	.	.	.	.
Cc1ccc(C)c(CN2C(=O)c3ccccc3S(=O)(=O)c3ccc(C(=O)Nc4ccccc4C(F)(F)F)cc32)c1	-10%	-3%	.	.	.	.	.	.	.	.
Cn1nnnc1SCC1=C(C(=O)O)N2C(=O)[C@@H](NC(=O)[C@H](O)c3ccccc3)[C@H]2SC1	38%	?	?	25µM*	8%	?	.	.	40µM*	.
CCCCCNC(=O)C(c1ccc(OC)cc1)n1c(=O)c(-c2ccco2)nc2ccccc21 (configuration not stated)	.	.	-24	-6%	.	.	.	.	.	.
CC(=O)Oc1cc2cccc(OC(C)=O)c(=O)c2c(OC(C)=O)c1OC(C)=O	?	1.1µM*	-89*	8.9µM*	3.2µM*	0.45µM*	1%	47%	6.3µM*	-1%

Source: PubChem BioAssay (National Center for Advancing Translational Sciences (NCATS))
